Results on 87 molecules are retold here after PubChem BioAssay AID435005 (Broad Institute, 2010).

“And” between values parts separate entries of the source, which are not always exact repeats. Identical values can stand only once. Among all 300,000 compounds or so, about 2,400 (0.8%) were called active.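 Rule for the calls: active = Every replicate reaches about 75%, or at least half do and their mean reaches it too (limit read from the data); inconclusive = At least half of replicates reach the limit but their mean does not; inactive = Under half of replicates reach the limit.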 This excerpt belongs to a sample that is enriched for actives. The source holds several records for some structures; these can differ, active in one and inactive in another.

This assay in a line: INS-1E beta cell survival under cytokines – luminescence, primary screen (AID 435005).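 Note: 0% = cytokine-treated negative control wells and 100% = positive control rescue; higher means more ATP so stronger rescue from cytokine killing.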 Particulars: INS-1E cytokine-induced death, ATP luminescence, 48 h; stronger effect = higher value; percent of positive-control rescue, neutral wells zero; concentration not given here.
Consider `Cc1cccc(NC(=O)c2ccc(S(=O)(=O)N(C)c3ccccc3)cc2)n1`, for which the protection from apoptosis was -7.09% (inactive).
For `CCNc1nc(-c2cc3ccccc3o2)cs1`, the protection from apoptosis is -12.4% (inactive).
With `Cc1ccc(C(=O)C[n+]2cc(-c3ccccc3)n3c2CCCCC3)cc1` the figure was 80.4% (active) and 69.5% (inactive).
Turning to `CC1CCCC(C)N1C(=O)COC(=O)COc1ccccc1C#N` (configuration not stated), the protection from apoptosis was -0.693% (inactive).
For `COc1ccc(-c2nn(-c3ccccc3)cc2/C=N/Nc2ccccn2)cc1OC`, the protection from apoptosis was 59.9% (inactive).
Regarding `Cc1ccc2c(c1)NC(=O)[C@@]1(C)[C@@H](c3ccccc3)[C@H]3COc4ccc(Cl)cc4[C@@H]3N1C2=O`, the protection from apoptosis was -5.63% (inactive).
Turning to `CSc1ncccc1C(=O)NCC(c1ccco1)N1CCCCC1` (configuration not stated), the protection from apoptosis was -20.2% (inactive).
`Cc1cccc(C(=O)N[C@H](C(=O)NCc2cccs2)C(C)C)c1`: the protection from apoptosis was 3.35% (inactive).
For the molecule `O=C(Nc1ccccc1Cl)Nc1cccc2cccnc12`, the protection from apoptosis is 15.9% (inactive).
For `CCOC(=O)[C@H]1[C@H]2COc3cc(OC)ccc3[C@@H]2N2C(=O)CN(Cc3ccc(Cl)cc3)C(=O)[C@@]12C`, the protection from apoptosis is -0.794% (inactive).
Turning to `COc1ccc(C(=O)NC2CCCc3c2cnn3-c2cccc(C)c2C)c(OC)n1` (configuration not stated), the protection from apoptosis is 32.4% (inactive).
`CCOC(=O)c1c(NC(=O)c2ccc(S(=O)(=O)N(C)CC3CCCO3)cc2)sc2c1CC(C)(C)NC2(C)C` (configuration not stated): the protection from apoptosis is 25.6% (inactive).
For the molecule `NS(=O)(=O)c1ccc(CNC(=S)NC(=O)c2ccco2)cc1`, the protection from apoptosis is 2.51% (inactive).
As to `Cc1ccc(C2CC(c3cccc(Br)c3)n3nc(N)nc3N2)cc1` (configuration not stated), the protection from apoptosis was 91.3% (active).
For `COc1ccc(CCNc2cc(N3CCN(C(=O)c4ccccc4OC)CC3)ccc2[N+](=O)[O-])cc1OC`, the protection from apoptosis was 85.3% (active).
With `CCC(CO)Oc1cc(NC(=O)c2cccc(F)c2)c2ncn(C(C)C)c2c1` (configuration not stated) the figure was -0.224% (inactive).
Regarding `Cc1ccc(C(=O)Nc2ccc3c(c2)OCCO3)cc1S(=O)(=O)N1CCOCC1`, the protection from apoptosis was 10.2% (inactive).
For `C[C@@H]1CN([C@@H](C)CO)C(=O)c2cccc(NS(=O)(=O)c3ccc(F)cc3)c2O[C@H]1CN(C)C(=O)NC1CCCCC1`, the protection from apoptosis is -0.297% (inactive).
`CN(c1ccccc1)S(=O)(=O)c1cc(C(=O)N2CCN(c3ncccn3)CC2)ccc1Cl`: the protection from apoptosis was -2.6% (inactive).
As to `COc1ccc(Cc2nnc(N/N=C/c3ccccc3O)[nH]c2=O)cc1OC`, the protection from apoptosis is 85.2% (active).
For `Oc1c(CN2CCCC2)cc(COCc2ccccc2)c2cccnc12` the value was 73% (inactive); for `Cn1c(=O)[nH]c(=O)c2c1nc(N1CCN(C(c3ccccc3)c3ccccc3)CC1)n2CCO`, 99.9% (active).
Turning to `Cc1ccc(Nc2ccccc2N)cc1`, the protection from apoptosis was -7.56% (inactive).
On to `COc1ccc(OC)c(-c2csc(NC(=O)COC(=O)C3CC3)n2)c1`, for which the protection from apoptosis is -4.15% (inactive).
With `CC(=O)N1CCCc2cc(S(=O)(=O)N3CCCC(C(=O)N4CCN(c5cccc(Cl)c5)CC4)C3)ccc21` (configuration not stated) the figure was 89.9% (active); with `COc1ccc(-c2csc(NC(=O)COC(=O)Cc3ccc(Cl)cc3Cl)n2)cc1`, 2.13% (inactive); with `Cc1cccc(NC(=O)Nc2nnc(-c3ccccc3)o2)c1`, -2.12% (inactive).
As to `O=C1NC(Cc2ccc(O)cc2)c2nc3ccc(Cl)cc3c(=O)n2-c2ccccc21` (configuration not stated), the protection from apoptosis was -3.47% (inactive).
For `O=C(CSc1nc2ccccc2c(=O)n1Cc1ccc(F)cc1)NCC1CCCO1` (configuration not stated) the value was -5.32% (inactive); for `C/C(=N\NC(=O)c1ccoc1C)c1ccccc1O`, 79.7% (active); for `CCOC(=O)c1ccccc1C(=O)N1CCOCCOCCOCC1`, 0.0542% (inactive).
As for `COc1ccc(/C=N/Nc2nc3ccccc3c(=O)[nH]2)cc1`, the protection from apoptosis was 12% (inactive).
With `Cc1noc(C)c1NC(=O)Nc1cccc2c1O[C@H](CN(C)S(=O)(=O)c1c(C)noc1C)[C@@H](C)CN([C@H](C)CO)C2=O`, the protection from apoptosis was 1.37% (inactive).
For the molecule `COc1ccc2c(c1)CCNC2Cc1ccc(OC)c(O)c1` (configuration not stated), the protection from apoptosis is -7.35% (inactive).
As for `CN(C)C(CNC(=O)c1ccc(OCc2cn3ccccc3n2)cc1)c1ccco1` (configuration not stated), the protection from apoptosis was 0.439% (inactive).
With `Fc1ccccc1COc1cccc2cccnc12`, the protection from apoptosis was -7.41% (inactive).
For `Cc1ccc(C(=O)Nc2ccccc2-c2ccccc2)cc1S(=O)(=O)Nc1ccccc1`, the protection from apoptosis was 12.9% (inactive).
`Cc1ccc(S(=O)(=O)N2CCN(c3ncnc4ccccc34)CC2)cc1`: the protection from apoptosis is 102% (active).
For `Cc1ccc(NC(=O)/C(=C/c2ccc([N+](=O)[O-])cc2)NC(=O)c2ccccc2)cc1` the value was -0.596% (inactive); for `O=C(COc1ccccc1F)NNC(=O)c1cc(Br)ccc1Cl`, 4.16% (inactive).
Consider `CCN(C[C@H]1N[C@@](Cc2ccccc2)(C(=O)OC)[C@H]2C(=O)N(Cc3ccccc3)C(=O)[C@@H]12)C(=O)c1ccc(C)cc1`, for which the protection from apoptosis is 13.6% (inactive).
With `CC(C)CC[n+]1ccn(C2=C([O-])c3ccccc3C(=O)/C2=N\S(=O)(=O)c2ccccc2)c1`, the protection from apoptosis was 95% (active).
With `COc1ccc(CNc2nc(NCc3ccc(OC)cc3)c3ncn(C4CCCC4)c3n2)cc1` the figure was -10.2% (inactive).
Turning to `COc1ccc(NC(=O)CNc2cc(S(=O)(=O)N3CCOCC3)ccc2N2CCOCC2)c(OC)c1`, the protection from apoptosis was -2.12% (inactive).
Turning to `Cc1ccc(-c2nn(-c3ccccc3)cc2/C=N/NC(=O)c2ccc3c(c2)OCO3)cc1`, the protection from apoptosis was 110% (active).
As for `CCn1nc(C(=O)NNS(=O)(=O)c2cc(/C=C/C(=O)O)cc(OC)c2OC)c2ccccc2c1=O`, the protection from apoptosis was 0.598% (inactive).
With `COc1ccc(C)cc1NC(=O)CSc1cccc[n+]1[O-]`, the protection from apoptosis was -1.83% (inactive).
On to `CCn1c(=N)n(CC(=O)c2cccc(OC)c2)c2ccccc21`, for which the protection from apoptosis was -5.87% (inactive).
For `Cc1c(CC(=O)NCCCCCC(=O)O)c(=O)oc2cc3occ(-c4ccccc4)c3cc12` the value was -7.43% (inactive); for `Cc1cc(C(=O)N/N=C/c2ccccn2)c2ccccc2n1`, -6.79% (inactive); for `Nc1nonc1-n1nnc(C(=O)N/N=C/c2ccccc2O)c1CN1CCCC1`, 77.1% (active).
For the molecule `COC(=O)c1c(NC(=O)COc2ccc(Cl)cc2Cl)sc2c1CC(C)(C)NC2(C)C`, the protection from apoptosis was 114% (active).
Consider `O=C(Cc1ccc(Cl)c(Cl)c1)Nc1ccc(SC(F)F)cc1`, for which the protection from apoptosis is -2.99% (inactive).
`NC(=O)C1CCN(C(=O)c2ccc(F)c(S(=O)(=O)N3CCOCC3)c2)CC1`: the protection from apoptosis is 0.339% (inactive).
Turning to `COc1ccccc1-c1oc2ccccc2c1C#CCCCCO`, the protection from apoptosis was -5.68% (inactive).
As for `Oc1ccccc1CN1CCN(C(c2ccccc2)c2ccccc2)CC1`, the protection from apoptosis is 0.217% (inactive).
For `COc1ccc(S(=O)(=O)/N=C2\C=C(NS(=O)(=O)c3ccccc3)C(=O)c3ccccc32)cc1`, the protection from apoptosis is 1.27% (inactive).
In the case of `CC1CCCCC1NCC(=O)Nc1ccccc1C(=O)Nc1ccccc1` (configuration not stated), the protection from apoptosis was 4.75% (inactive).
With `CC(C)n1cnc2c(NCc3ccccc3)cc(N[C@@H](CO)Cc3ccccc3)cc21`, the protection from apoptosis was 135% (active).
On to `Cc1ccc(-c2nn(-c3ccccc3)cc2/C=C/C(=O)Nc2cccc(S(N)(=O)=O)c2)cc1`, for which the protection from apoptosis was 120% (active).
On to `COc1ccc(NC(=O)N(C)C[C@H]2Oc3ccc(NC(=O)C4CC4)cc3C(=O)N([C@H](C)CO)C[C@@H]2C)cc1`, for which the protection from apoptosis is -3.33% (inactive).
For `CCOc1ccc(CN2CCN(Cc3c[nH]c4ccccc34)CC2)cc1` the value was 76.1% (active); for `O=C(COC(=O)C1CCCO1)Nc1nc(-c2ccc(F)cc2)cs1` (configuration not stated), 0.639% (inactive).
In the case of `CC(C)(C)NS(=O)(=O)NC(=O)C1=C(N2CCCC2)COC1=O`, the protection from apoptosis is -7.92% (inactive).
`CCCCCCCCCCOC(=O)Cn1c(COc2cccc(OC)c2)[n+](C)c2ccccc21`: the protection from apoptosis was 109% (active).
`O=C(OCCN1C(=O)c2ccccc2C1=O)[C@@H]1CC(O)CN1S(=O)(=O)c1ccccc1[N+](=O)[O-]` (some centres not stated): the protection from apoptosis is 4.37% (inactive).
On to `N#Cc1cc([N+](=O)[O-])ccc1NC(=O)COC(=O)c1cnccn1`, for which the protection from apoptosis is -1.22% (inactive).
As for `COc1ccc(-c2nn(-c3ccccc3)cc2/C=C\C(=O)Nc2ccc(C(=O)O)cc2)cc1`, the protection from apoptosis was 8.98% (inactive).
For `COc1ccc(S(=O)(=O)N(C)C[C@@H]2Oc3ccc(NC(=O)Nc4c(C)noc4C)cc3C(=O)N([C@H](C)CO)C[C@@H]2C)cc1`, the protection from apoptosis is 4.1% (inactive).
On to `COC(=O)c1ccc(NC(=O)c2ccccc2NS(=O)(=O)c2ccccc2)cc1`, for which the protection from apoptosis is 32.1% (inactive).
Regarding `N#Cc1ccc(Oc2cc(C(F)(F)F)nc(-c3ccccn3)n2)cc1`, the protection from apoptosis is -3.82% (inactive).
As to `CCc1sc(C(=O)N2CCN(CC(=O)Nc3cccc(F)c3)CC2)cc1C`, the protection from apoptosis is -5.03% (inactive).
As to `CC(NC(=O)COC(=O)Cn1cc(C(F)(F)F)ccc1=O)c1ccccc1` (configuration not stated), the protection from apoptosis was 1.74% (inactive).
Take `O=S(=O)(c1ccc(SCc2ccc(Br)cc2)nc1)N1CCOCC1`: the protection from apoptosis is -8.12% (inactive).
With `CCOc1ccc(NC(=O)CCC(=O)N/N=C/c2ccc([N+](=O)[O-])s2)cc1`, the protection from apoptosis was -9.66% (inactive).
For `N#Cc1cccc(Nc2c3c(nc4ccccc24)CCCC3)c1`, the protection from apoptosis was 10.5% (inactive).
`O=C(Nc1nc2c(F)cc(F)cc2s1)C1COc2ccccc2O1` (configuration not stated): the protection from apoptosis was 8.45% (inactive).
As for `O=C(NCc1ccc2c(c1)OCO2)c1cc([N+](=O)[O-])ccc1N1CCOCC1`, the protection from apoptosis was 12.9% (inactive).
Turning to `CC(C)OCCCNc1ncnc2c1[nH]c1ccc(F)cc12`, the protection from apoptosis was 104% (active).
Take `CN(CC(=O)Nc1ccc(C(N)=O)cc1)S(=O)(=O)c1ccc2c(c1)OCCO2`: the protection from apoptosis was -4.98% (inactive).
Consider `CC(=O)c1c(C)[nH]c(C(=O)COc2ccc3c(C)cc(=O)oc3c2)c1C`, for which the protection from apoptosis was -1.3% (inactive).
On to `C#CCOCCOCCOCCNc1nc(N2CCN(C(=O)[C@H](CO)n3cc([C@@H](N)C(C)C)nn3)CC2)nc(N2CCN(C(=O)[C@H](CCC(=O)O)n3cc([C@@H](N)[C@H](C)CC)nn3)CC2)n1`, for which the protection from apoptosis is -6.94% (inactive).
For the molecule `O=C(NCCc1ccco1)c1ccc(OCc2cn3ccccc3n2)cc1`, the protection from apoptosis is 1.94% (inactive).
Turning to `COc1cccc(NC(=O)NCc2ccc(F)cc2)c1`, the protection from apoptosis was -3.25% (inactive).
With `CCOC(=O)C1CCN(CC(=O)Nc2ccc(OC)c(S(=O)(=O)N3CCCCC3)c2)CC1`, the protection from apoptosis is 0.731% (inactive).
With `CC(C#N)OC(=O)c1cccnc1SCC(=O)Nc1ccc2c(c1)OCO2` (configuration not stated) the figure was 3.24% (inactive); with `COc1cccc(CNCCc2c[nH]c3ccccc23)c1OCc1ccccc1F`, 82.8% (active).
